In ChEMBL document CHEMBL3988442, “University of Dundee, Small-Polar-MMV Screening Library” (2021):
For some assays here: Potency and affinity values are given separately.

Columns and labels:
Parameters in all cases: scale not given: direction of the effect not stated beside the values
[1] = target: Protein translocase subunit SecA (Escherichia coli (strain K12)) (UniProt P10408); assay: Assay to Identify E. coli SecA ATPase Inhibitors; assay type: functional; conditions: 30 µM
[2] = target: T1, Ubiquitin-activating enzyme e1, putative (Leishmania donovani (strain BPK282A1)) (UniProt E9BSI1); assay: Leishmania donovani Ubiquitin Activating Enzyme (LdE1); assay type: functional; conditions: 30 µM
T1 sequence (whole entry): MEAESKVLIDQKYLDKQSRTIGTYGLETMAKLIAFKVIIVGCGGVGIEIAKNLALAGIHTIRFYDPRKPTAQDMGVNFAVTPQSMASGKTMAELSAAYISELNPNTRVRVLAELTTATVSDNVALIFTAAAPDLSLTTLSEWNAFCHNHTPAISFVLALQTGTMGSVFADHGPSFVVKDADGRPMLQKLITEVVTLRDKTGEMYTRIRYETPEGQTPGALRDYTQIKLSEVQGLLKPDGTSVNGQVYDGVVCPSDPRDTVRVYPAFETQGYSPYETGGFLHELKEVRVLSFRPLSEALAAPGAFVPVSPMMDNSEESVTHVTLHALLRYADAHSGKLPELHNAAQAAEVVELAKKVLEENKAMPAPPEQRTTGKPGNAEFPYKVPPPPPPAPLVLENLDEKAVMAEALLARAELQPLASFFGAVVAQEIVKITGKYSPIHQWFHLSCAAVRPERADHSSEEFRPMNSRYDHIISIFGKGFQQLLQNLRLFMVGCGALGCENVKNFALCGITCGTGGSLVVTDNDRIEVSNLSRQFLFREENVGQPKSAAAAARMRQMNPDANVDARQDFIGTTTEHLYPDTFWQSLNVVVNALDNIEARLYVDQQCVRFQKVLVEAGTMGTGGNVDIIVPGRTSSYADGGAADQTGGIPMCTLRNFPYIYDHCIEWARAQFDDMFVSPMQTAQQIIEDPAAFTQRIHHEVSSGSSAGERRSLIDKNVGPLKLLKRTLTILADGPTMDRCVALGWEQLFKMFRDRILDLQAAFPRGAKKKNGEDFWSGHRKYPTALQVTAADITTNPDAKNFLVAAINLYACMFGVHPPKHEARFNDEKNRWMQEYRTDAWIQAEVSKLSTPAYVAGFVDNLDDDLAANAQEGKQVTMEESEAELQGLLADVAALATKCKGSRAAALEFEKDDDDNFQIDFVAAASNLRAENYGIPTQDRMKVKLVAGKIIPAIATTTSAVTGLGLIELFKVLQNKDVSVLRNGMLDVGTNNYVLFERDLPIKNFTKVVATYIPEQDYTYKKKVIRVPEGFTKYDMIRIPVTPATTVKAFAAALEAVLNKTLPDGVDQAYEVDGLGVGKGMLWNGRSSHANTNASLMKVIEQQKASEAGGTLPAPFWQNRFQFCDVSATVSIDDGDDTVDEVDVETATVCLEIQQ

[3] = target: AMP-activated protein kinase, AMPK (Homo sapiens) (UniProt P54646+O43741+P54619+Q9UGJ0+Q9Y478+Q13131+Q9UGI9); assay: AMP-dependent Kinase enzyme assay. An in vitro enzyme assay that detects ADP turnover that is directly proportional to AMPK activity. This uses naive AMPK that is activated during the assay with MK-8722; assay type: functional; conditions: 30 µM
[4] = target: Sialic acid-binding Ig-like lectin 9 (Homo sapiens) (UniProt Q9Y336); assay: Hs-Siglec9 ALPHAscreen SOP 20170721; conditions: 10 µM
[5] = tested on: Trypanosoma cruzi; assay: Trypanosoma cruzi phosphomannomutase and mannose-1-phosphate guanylyltransferase assay; assay type: functional; conditions: 10 µM
[6] = target: T2, Arginase-2, mitochondrial (Homo sapiens) (UniProt P78540); assay: in vitro enzyme assay to detect the production of urea directly proportional to the activity of Arginase II; assay type: functional; conditions: 33.3 µM; note: in the data most compounds retested in dose-response had high values
T2 sequence (whole entry): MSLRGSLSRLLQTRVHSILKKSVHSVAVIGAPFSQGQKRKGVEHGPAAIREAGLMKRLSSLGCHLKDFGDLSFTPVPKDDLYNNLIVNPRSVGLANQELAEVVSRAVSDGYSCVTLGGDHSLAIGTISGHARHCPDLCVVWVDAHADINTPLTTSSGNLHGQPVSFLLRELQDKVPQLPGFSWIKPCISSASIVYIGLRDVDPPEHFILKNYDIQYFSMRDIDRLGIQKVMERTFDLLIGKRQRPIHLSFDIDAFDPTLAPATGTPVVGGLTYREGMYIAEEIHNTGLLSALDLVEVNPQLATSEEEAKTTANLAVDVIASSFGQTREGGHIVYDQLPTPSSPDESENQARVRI

[7] = target: T3, Proteasome subunit beta (Trypanosoma cruzi) (UniProt O96673); assay: Trypanosoma cruzi proteasome chymotrypsin-like activity (TcProtChymo) assay.; note: in the data most compounds retested in dose-response had high values; assay type: functional; conditions: 9.37 µM
T3 sequence (whole entry): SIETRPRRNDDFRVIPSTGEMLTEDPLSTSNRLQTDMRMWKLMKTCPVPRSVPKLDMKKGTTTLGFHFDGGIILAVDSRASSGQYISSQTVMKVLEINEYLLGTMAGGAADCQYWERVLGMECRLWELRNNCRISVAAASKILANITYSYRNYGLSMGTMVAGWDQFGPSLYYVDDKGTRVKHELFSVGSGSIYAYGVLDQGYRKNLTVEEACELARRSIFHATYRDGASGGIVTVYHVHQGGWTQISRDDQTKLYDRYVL

[8] = species: Homo sapiens; assay: To identify inhibition of the IFN signalling (Jak-Stat) pathway via expression of an eGFP reporter gene under the control of an IFN-stimulated response element (ISRE) containing MxA promoter.; assay type: functional; conditions: 30 µM
[9] = target: T4, Tyrosyl-tRNA synthetase, putative (Trypanosoma cruzi (strain CL Brener)) (UniProt Q4DSP6); assay: Trypanosoma cruzi tyrosyl tRNA synthetase (TcYRS) _High Tyrosine SOP; assay type: functional; conditions: 30 µM; note: in the data most compounds retested in dose-response had high values
T4 sequence (whole entry): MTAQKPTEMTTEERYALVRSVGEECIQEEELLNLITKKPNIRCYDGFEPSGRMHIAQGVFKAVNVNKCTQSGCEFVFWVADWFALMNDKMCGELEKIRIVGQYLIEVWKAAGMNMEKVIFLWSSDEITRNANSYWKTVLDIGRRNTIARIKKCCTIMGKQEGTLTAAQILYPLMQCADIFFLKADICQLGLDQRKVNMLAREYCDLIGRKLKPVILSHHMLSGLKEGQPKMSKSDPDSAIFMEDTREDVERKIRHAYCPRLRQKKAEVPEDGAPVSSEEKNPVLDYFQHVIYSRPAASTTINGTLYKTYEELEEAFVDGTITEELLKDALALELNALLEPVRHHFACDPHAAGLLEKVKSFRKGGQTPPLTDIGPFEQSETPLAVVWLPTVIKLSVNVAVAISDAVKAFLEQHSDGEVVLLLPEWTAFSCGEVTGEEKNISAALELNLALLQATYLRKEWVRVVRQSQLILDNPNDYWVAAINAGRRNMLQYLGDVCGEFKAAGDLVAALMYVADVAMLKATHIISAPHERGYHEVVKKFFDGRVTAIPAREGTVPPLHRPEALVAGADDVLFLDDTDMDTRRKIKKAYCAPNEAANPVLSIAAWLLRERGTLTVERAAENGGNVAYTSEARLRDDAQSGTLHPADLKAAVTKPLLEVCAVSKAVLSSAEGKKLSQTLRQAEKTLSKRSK

[10] = target: T4, Tyrosyl-tRNA synthetase, putative (Trypanosoma cruzi (strain CL Brener)); assay: Trypanosoma cruzi tyrosyl tRNA synthetase (TcYRS) SOP; assay type: functional; conditions: 30 µM
[11] = target: Chromo domain-containing protein 1 (Saccharomyces cerevisiae (strain ATCC 204508 / S288c) (Baker's yeast)) (UniProt P32657); assay: ScCHD-1 Enzyme Inhibition Assay; assay type: functional; conditions: 30 µM; note: in the data most compounds retested in dose-response had high values
Chromo domain-containing protein 1 (Saccharomyces cerevisiae (strain ATCC 204508 / S288c) (Baker's yeast)), sequence (P32657 whole entry, the tested form may be a part): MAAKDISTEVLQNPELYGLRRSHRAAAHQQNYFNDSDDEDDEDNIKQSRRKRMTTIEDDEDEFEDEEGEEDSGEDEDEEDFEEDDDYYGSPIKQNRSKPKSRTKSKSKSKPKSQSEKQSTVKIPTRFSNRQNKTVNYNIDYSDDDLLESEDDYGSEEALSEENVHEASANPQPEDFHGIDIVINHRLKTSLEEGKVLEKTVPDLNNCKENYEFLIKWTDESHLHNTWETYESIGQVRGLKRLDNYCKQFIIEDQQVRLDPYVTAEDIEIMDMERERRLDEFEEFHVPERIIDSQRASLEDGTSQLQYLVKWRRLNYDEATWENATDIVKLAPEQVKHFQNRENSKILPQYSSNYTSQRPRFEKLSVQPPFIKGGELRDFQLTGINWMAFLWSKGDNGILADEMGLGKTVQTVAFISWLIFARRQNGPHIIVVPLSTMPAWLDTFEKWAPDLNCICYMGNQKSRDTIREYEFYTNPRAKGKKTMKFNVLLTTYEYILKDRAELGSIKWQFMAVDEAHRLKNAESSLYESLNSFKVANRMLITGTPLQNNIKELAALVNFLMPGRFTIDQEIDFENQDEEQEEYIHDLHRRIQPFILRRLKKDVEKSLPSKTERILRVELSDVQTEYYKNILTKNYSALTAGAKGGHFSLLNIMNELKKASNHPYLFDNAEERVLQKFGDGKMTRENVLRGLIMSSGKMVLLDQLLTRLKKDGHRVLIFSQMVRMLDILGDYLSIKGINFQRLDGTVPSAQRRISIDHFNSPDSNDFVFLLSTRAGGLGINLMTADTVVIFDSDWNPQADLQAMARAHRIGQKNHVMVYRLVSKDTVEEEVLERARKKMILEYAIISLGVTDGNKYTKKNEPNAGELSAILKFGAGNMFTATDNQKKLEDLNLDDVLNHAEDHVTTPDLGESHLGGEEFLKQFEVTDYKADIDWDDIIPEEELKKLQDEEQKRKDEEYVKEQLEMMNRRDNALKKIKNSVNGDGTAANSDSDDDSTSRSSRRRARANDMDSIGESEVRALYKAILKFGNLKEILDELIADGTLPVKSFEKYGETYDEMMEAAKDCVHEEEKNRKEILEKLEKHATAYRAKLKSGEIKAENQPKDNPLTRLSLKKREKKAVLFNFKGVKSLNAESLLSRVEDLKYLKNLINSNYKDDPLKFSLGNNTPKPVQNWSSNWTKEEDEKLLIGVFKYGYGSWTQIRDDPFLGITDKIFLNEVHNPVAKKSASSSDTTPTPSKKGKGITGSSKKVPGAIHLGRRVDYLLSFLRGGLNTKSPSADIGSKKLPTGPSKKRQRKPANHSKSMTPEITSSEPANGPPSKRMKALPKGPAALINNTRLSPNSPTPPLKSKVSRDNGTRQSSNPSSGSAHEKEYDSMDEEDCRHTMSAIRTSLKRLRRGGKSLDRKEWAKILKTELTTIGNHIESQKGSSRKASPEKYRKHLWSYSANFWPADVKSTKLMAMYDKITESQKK

Protein translocase subunit SecA (Escherichia coli (strain K12)), sequence (P10408 whole entry): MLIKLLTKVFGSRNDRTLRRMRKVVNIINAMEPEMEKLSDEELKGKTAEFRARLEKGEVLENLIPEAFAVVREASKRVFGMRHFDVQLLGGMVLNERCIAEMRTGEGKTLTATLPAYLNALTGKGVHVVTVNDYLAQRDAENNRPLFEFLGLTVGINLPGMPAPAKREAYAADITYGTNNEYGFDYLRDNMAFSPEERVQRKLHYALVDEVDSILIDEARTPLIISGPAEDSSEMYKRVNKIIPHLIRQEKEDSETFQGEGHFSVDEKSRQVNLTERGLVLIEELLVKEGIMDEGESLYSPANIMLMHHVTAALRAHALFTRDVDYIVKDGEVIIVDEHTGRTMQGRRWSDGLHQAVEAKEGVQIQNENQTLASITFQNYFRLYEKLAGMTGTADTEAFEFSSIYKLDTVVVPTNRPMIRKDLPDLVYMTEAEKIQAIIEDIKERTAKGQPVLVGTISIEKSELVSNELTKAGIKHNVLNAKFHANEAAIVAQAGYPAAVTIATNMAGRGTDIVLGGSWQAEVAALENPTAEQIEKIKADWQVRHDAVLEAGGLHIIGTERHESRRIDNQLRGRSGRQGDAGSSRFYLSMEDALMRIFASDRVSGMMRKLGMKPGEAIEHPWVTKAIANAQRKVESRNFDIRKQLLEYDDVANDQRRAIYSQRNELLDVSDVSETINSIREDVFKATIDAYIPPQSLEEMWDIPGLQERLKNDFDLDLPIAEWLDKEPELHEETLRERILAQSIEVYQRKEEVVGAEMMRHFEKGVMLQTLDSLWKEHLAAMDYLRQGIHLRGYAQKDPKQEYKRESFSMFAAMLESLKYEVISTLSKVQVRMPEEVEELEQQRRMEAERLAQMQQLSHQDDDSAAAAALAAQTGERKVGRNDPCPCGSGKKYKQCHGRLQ
Sialic acid-binding Ig-like lectin 9 (Homo sapiens), sequence (Q9Y336 whole entry): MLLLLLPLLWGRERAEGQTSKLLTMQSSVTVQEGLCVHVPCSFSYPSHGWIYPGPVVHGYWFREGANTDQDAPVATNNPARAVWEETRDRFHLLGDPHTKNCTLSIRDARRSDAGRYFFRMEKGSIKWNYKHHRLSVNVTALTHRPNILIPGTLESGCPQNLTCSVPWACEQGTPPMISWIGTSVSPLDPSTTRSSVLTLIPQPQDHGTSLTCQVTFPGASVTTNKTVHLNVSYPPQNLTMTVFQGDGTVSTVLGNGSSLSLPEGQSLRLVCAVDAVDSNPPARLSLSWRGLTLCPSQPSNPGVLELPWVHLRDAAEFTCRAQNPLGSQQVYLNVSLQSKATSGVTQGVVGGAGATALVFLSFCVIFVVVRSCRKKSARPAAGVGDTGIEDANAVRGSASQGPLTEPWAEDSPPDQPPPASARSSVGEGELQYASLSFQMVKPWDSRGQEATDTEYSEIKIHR

SMILES | Percent Effect [1] [%] | Percent Effect [2] [%] | Percent Effect [3] [%] | Percent Effect [4] [%] | Percent Effect [5] [%] | Percent Effect [6] [%] | Percent Effect [7] [%] | Percent Effect [8] [%] | Percent Effect [9] [%] | Percent Effect [10] [%] | Percent Effect [11] [%]
CCS(=O)(=O)N1C[C@H]2C[C@H](C(=O)N(C)C)[C@@H](C1)O2 | -1.35 | 8 | 9.37 | 0.653 | -5.51 | 3.03 | 5.55 | 5.25 | 4.25 | 6.41 | -3.75
COCCC(=O)N1CCC2(CN(Cc3ccc(OC)c(F)c3)C2)C1 | 1.99 | 13.7 | -3.76 | 8.62 | 5.16 | 0.399 | 6.42 | -17.9 | 6.25 | 18.5 | -0.472
CC(C)n1ncc2c1NC(=O)CC21C(=O)Nc2c(Cl)cccc21 (stereo unspecified) | -1.42 | -1.33 | 3.7 | 7 | -0.393 | -6.87 | 0.185 | 34 | 1.06 | 2.56 | -2
O=C(c1ccsc1)N1CCCC(c2cc(C(F)(F)F)[nH]n2)C1 (stereo unspecified) | -8.76 | 5.26 | 10.2 | -0.389 | -4.39 | 0.719 | -2.12 | 24.2 | 0.493 | 3.7 | 7.08
O=C(COCC1CC1)N1CCCC(n2ccnc2)C1 (stereo unspecified) | -2.64 | 11.4 | 1.59 | -0.338 | -1.33 | 2.37 | 9.26 | 5.7 | 1.04 | 5.06 | -21.1
COc1ccc(CN2C[C@@H](OCc3csc(C)n3)[C@H]3COC[C@H]32)cc1 | -4.6 | 2.74 | -10.5 | 0.865 | -2.78 | -0.399 | 2.65 | -6.15 | 2.08 | 8.64 | -3.52
Cc1nn(C)c(N2CCOCC2)c1CNC(C)c1cccnc1 (stereo unspecified) | -3.55 | 6.94 | -10.5 | 21.7 | 2.62 | 7.95 | 11.4 | -22.8 | 3.16 | 10.3 | -6.39
Cc1ccc(NC(=O)N2CCN(Cc3noc(C4CC4)n3)CC2)cc1 | -10.7 | -1.27 | 5.38 | -5.9 | -3.38 | -4.09 | 10.1 | 10.8 | -1.04 | -5.06 | -24.6
Cc1oc(C(=O)O)cc1S(=O)(=O)Nc1cc(Cl)ccc1F | -4.85 | 5.2 | -3.17 | 6.3 | 0.374 | -1.42 | -6.59 | 2.33 | 3.88 | 2.44 | -4.3
CC1CCCCN1CCNC(=O)c1ccn(-c2ccc(F)cc2)n1 (stereo unspecified) | -2.64 | 18.9 | 3.92 | 3.77 | 6.51 | -16 | 18.9 | 6.78 | -26.1 | 23.5 | -19.6
O=C(N[C@@H]1CN(Cc2ccccc2)C[C@@H]2CCCO[C@@H]21)C1CC1 | 3.31 | 10.7 | 0.707 | 7.92 | -2.32 | -49.3 | 4.96 | -2.02 | 7.29 | 22.5 | -7.85
Cc1nn(-c2ccccc2)nc1C(=O)N1CCCC1c1cnn(C)c1 (stereo unspecified) | -5.15 | 0 | -0.474 | 2.1 | -2.32 | -4.99 | 0.539 | 12.6 | 2.97 | 6.1 | 7.07
CSCc1cccc(S(=O)(=O)NCCCO)c1 | -4.83 | 5.2 | 5.07 | 1.97 | -0.0983 | -20.7 | 3.33 | -20.6 | 5.38 | 11.1 | -2.83
CC(C)(C)c1ncc(C(=O)NCCNC(=O)c2ccccc2)s1 | -3.42 | 21.1 | -4.68 | 1.92 | -3.64 | 0.36 | 10.7 | 12.2 | 7.39 | 18.5 | -4.66
CN1CCCCC1c1ncc2c(n1)CCN(Cc1ccccc1Cl)C2 (stereo unspecified) | 1.96 | -13.3 | 4.6 | 2.83 | 3.74 | 2.56 | 18.9 | -3.83 | 19.1 | 14.1 | 1.52
CNc1nc(CNC(=O)Nc2cccc(-c3nnco3)c2)cs1 | -5.07 | 8.11 | 1.7 | -1.65 | -3.81 | -4.25 | 4.13 | -4.5 | 2.97 | 1.22 | 4.29
